The whole screen tested about 5,500 compounds, of which about 2,000 (36%) were called active. Not shown: some 18% with an inconclusive outcome. Rule as the data show it: active = normalized growth mostly below about 0.91 (no sharp cut-off); inconclusive = no clear call, values can overlap the other calls; inactive = mostly above about 0.92. The list shows a part of the results.
Experiment: chemical genetic growth profiling, strain panel (AID 1159580);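 also: tested at 20 µM; growth read once vehicle control cultures reached saturation at 30 °C; 1 = growth at the plate median or of vehicle wells; lower values mean less growth of the strain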
Details: growth OD

Measured: normalized growth

CC(C)(C)NCC(O)c1cc(Cl)c(N)c(Cl)c1 (centres undefined)
inactive: S. cerevisiae deletion strains, locus YJR043C, strain POL32, hits give low values 1.01 | S. cerevisiae deletion strains, locus YJR075W, strain HOC1, hits give low values 1.01 | S. cerevisiae deletion strains, locus YKL009W, strain mrt4, hits give low values 1 | S. cerevisiae deletion strains, locus YKL068W, hits give low values 1 | S. cerevisiae deletion strains, locus YKL085W, strain MDH1 (second series), hits give low values 1.01 | S. cerevisiae deletion strains, locus YKL085W, strain MDH1, hits give low values 1.01 | S. cerevisiae deletion strains, locus YKL160W, strain elf1, hits give low values 0.998 | S. cerevisiae deletion strains, locus YKL190W, strain CNB1, hits give low values 1 | S. cerevisiae deletion strains, locus YKR001C, strain vps1, hits give low values 1.01 | S. cerevisiae deletion strains, locus YKR026C, strain gcn3, hits give low values 0.999 | S. cerevisiae deletion strains, locus YKR091W, strain srl3, hits give low values 1 | S. cerevisiae deletion strains, locus YLL001W, strain dnm1, hits give low values 0.983 | S. cerevisiae deletion strains, locus YLL026W, hits give low values 0.992 | S. cerevisiae deletion strains, locus YLL041C, strain sdh2, hits give low values 1 | S. cerevisiae deletion strains, locus YLR027C, strain aat2, hits give low values 0.999 | S. cerevisiae deletion strains, locus YLR039C, strain RIC1, hits give low values 1.02 | S. cerevisiae deletion strains, locus YLR058C, strain SHM2, hits give low values 1.02 | S. cerevisiae deletion strains, locus YLR102C, strain apc9, hits give low values 0.992 | S. cerevisiae deletion strains, locus YLR221C, strain rsa3, hits give low values 1 | S. cerevisiae deletion strains, locus YLR258W, strain gsy2, hits give low values 0.993 | S. cerevisiae deletion strains, locus YLR262C, strain YPT6 (second series), hits give low values 0.999 | S. cerevisiae deletion strains, locus YLR262C, strain YPT6, hits give low values 1.05 | S. cerevisiae deletion strains, locus YLR268W, strain sec22, hits give low values 0.977 | S. cerevisiae deletion strains, locus YLR320W, strain mms22, hits give low values 0.996 | S. cerevisiae deletion strains, locus YLR330W, strain CHS5, hits give low values 1.01 | S. cerevisiae deletion strains, locus YLR342W, strain FKS1 (second series), hits give low values 1.02 | S. cerevisiae deletion strains, locus YLR342W, strain FKS1, hits give low values 1 | S. cerevisiae deletion strains, locus YLR357W, strain rsc2, hits give low values 1 | S. cerevisiae deletion strains, locus YLR370C, strain arc18, hits give low values 1 | S. cerevisiae deletion strains, locus YLR371W, strain rom2, hits give low values 0.991 | S. cerevisiae deletion strains, locus YLR384C, strain iki3, hits give low values 1 | S. cerevisiae deletion strains, locus YLR418C, strain cdc73, hits give low values 0.976 | S. cerevisiae deletion strains, locus YML016C, strain PPZ1, hits give low values 1.01 | S. cerevisiae deletion strains, locus YML032C, strain rad52, hits give low values 0.992 | S. cerevisiae deletion strains, locus YML120C, strain ndi1, hits give low values 1.01 | S. cerevisiae deletion strains, locus YML124C, strain tub3, hits give low values 0.999 | S. cerevisiae deletion strains, locus YMR058W, strain fet3, hits give low values 0.998 | S. cerevisiae deletion strains, locus YMR078C, strain ctf18, hits give low values 1 | S. cerevisiae deletion strains, locus YMR125W, strain sto1, hits give low values 0.99 | S. cerevisiae deletion strains, locus YMR129W, hits give low values 1.01 | S. cerevisiae deletion strains, locus YMR205C, strain PFK2, hits give low values 0.982 | S. cerevisiae deletion strains, locus YMR223W, strain ubp8, hits give low values 1 | S. cerevisiae deletion strains, locus YMR231W, strain pep5, hits give low values 1 | S. cerevisiae deletion strains, locus YMR263W, strain SAP30, hits give low values 1.01 | S. cerevisiae deletion strains, locus YMR307W, strain GAS1, hits give low values 0.995 | S. cerevisiae deletion strains, locus YNL067W, strain RPL9B, hits give low values 1.01 | S. cerevisiae deletion strains, locus YNL071W, strain lat1, hits give low values 1 | S. cerevisiae deletion strains, locus YNL128W, strain TEP1, hits give low values 1.02 | S. cerevisiae deletion strains, locus YNL153C, strain GIM3, hits give low values 1 | S. cerevisiae deletion strains, locus YNL209W, strain ssb2, hits give low values 1.01 | S. cerevisiae deletion strains, locus YNL233W, strain BNI4, hits give low values 1.01 | S. cerevisiae deletion strains, locus YNL248C, strain rpa49, hits give low values 1 | S. cerevisiae deletion strains, locus YNL250W, strain rad50, hits give low values 0.989 | S. cerevisiae deletion strains, locus YNL271C, strain bni1, hits give low values 0.99 | S. cerevisiae deletion strains, locus YNL298W, strain CLA4, hits give low values 0.992 | S. cerevisiae deletion strains, locus YNL307C, strain MCK1, hits give low values 0.996 | S. cerevisiae deletion strains, locus YNL322C, strain KRE1 (second series), hits give low values 0.997 | S. cerevisiae deletion strains, locus YNL322C, strain KRE1, hits give low values 1.01 | S. cerevisiae deletion strains, locus YNR049C, strain mso1, hits give low values 0.997 | S. cerevisiae deletion strains, locus YNR052C, strain pop2, hits give low values 1 | S. cerevisiae deletion strains, locus YOL006C, strain TOP1, hits give low values 1.05 | S. cerevisiae deletion strains, locus YOL012C, strain htz1 1.23 | S. cerevisiae deletion strains, locus YOL147C, strain pex11, hits give low values 1 | S. cerevisiae deletion strains, locus YOR001W, strain rrp6, hits give low values 0.99 | S. cerevisiae deletion strains, locus YOR061W, strain CKA2, hits give low values 1.01 | S. cerevisiae deletion strains, locus YOR069W, strain VPS5, hits give low values 1.01 | S. cerevisiae deletion strains, locus YOR070C, strain gyp1, hits give low values 0.994 | S. cerevisiae deletion strains, locus YOR080W, strain dia2, hits give low values 0.998 | S. cerevisiae deletion strains, locus YOR083W, strain WHI5, hits give low values 1 | S. cerevisiae deletion strains, locus YOR106W, strain vam3, hits give low values 0.996 | S. cerevisiae deletion strains, locus YOR136W, strain idh2, hits give low values 0.991 | S. cerevisiae deletion strains, locus YOR144C, strain elg1, hits give low values 0.999 | S. cerevisiae deletion strains, locus YOR184W, strain ser1, hits give low values 1 | S. cerevisiae deletion strains, locus YOR265W, strain rbl2, hits give low values 1 | S. cerevisiae deletion strains, locus YOR270C, strain vph1, hits give low values 0.958 | S. cerevisiae deletion strains, locus YOR290C, strain snf2, hits give low values 0.971 | S. cerevisiae deletion strains, locus YOR316C, strain cot1, hits give low values 1 | S. cerevisiae deletion strains, locus YPL051W, strain arl3, hits give low values 0.995 | S. cerevisiae deletion strains, locus YPL055C, strain LGE1, hits give low values 0.993 | S. cerevisiae deletion strains, locus YPL078C, strain atp4, hits give low values 0.991 | S. cerevisiae deletion strains, locus YPL106C, strain sse1, hits give low values 0.985 | S. cerevisiae deletion strains, locus YPL240C, strain hsp82, hits give low values 1.01 | S. cerevisiae deletion strains, locus YPL241C, strain CIN2, hits give low values 1 | S. cerevisiae deletion strains, locus YPR119W, strain clb2, hits give low values 0.999 | S. cerevisiae deletion strains, locus YPR141C, strain kar3, hits give low values 0.996 | S. cerevisiae deletion strains, locus YPR163C, strain tif3, hits give low values 0.999 | S. cerevisiae deletion strains, locus YPR167C, strain met16, hits give low values 0.994 | S. cerevisiae deletion strains, strain wtn01, hits give low values 0.971 | S. cerevisiae strains, strain wild type, hits give low values 1

Reference: PubChem BioAssay AID1159580 (chemical genetic matrix, 2015)
